Results: PubChem BioAssay AID371 (SRMLSC, 2006)
Several values for one entry are separate records, joined by “and”; a condition that tells them apart may be missing. Identical values can stand only once. Screen size: about 3,300 compounds; about 280 (8.5%) were called active.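 How the source made its calls: active means mean growth inhibition over the two runs of 50% or more; inactive means mean growth inhibition under 50%.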 Only a selection was taken, and actives are over-represented in it overall.

Experiment: A549 NSCLC cell proliferation inhibitors – ATP luminescence, human non-small cell lung line, primary screen (AID 371);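 further: compound exposure lasted 72 h before the ATP read; 0% = untreated cell signal and 100% = no luminescence left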
Details: at 10 µM, hits give high values

Row | SMILES | growth inhibition
1 | COc1ccc(/C(O)=C2/C(=O)C(=O)N(CCN3CCOCC3)C2c2ccccn2)cc1OC (stereo not given) | 0.85% (inactive)
2 | Cn1c(=O)cc(NCc2ccccc2)[nH]c1=O | 8.28% (inactive)
3 | CCc1ccccc1NC(=O)CSC1=C(C#N)C(c2ccc(O)c(OC)c2)C2=C(CCCC2=O)N1 (stereo not given) | 35% (inactive)
4 | CCC(=O)Oc1ccc(/C(CC)=C(\CC)c2ccc(OC(=O)CC)cc2)cc1 | 71.7% (active)
5 | O=C(NCCCNCc1ccccc1)/C(=N\O)c1ccccc1 | 1.98% (inactive)
6 | COC(=O)c1ccc(Cn2nnc3c(sc4nc(N5CCOCC5)c5c(c43)CCCC5)c2=O)o1 | 3.34% (inactive)
7 | N#Cc1nc(COc2ccc(Br)cc2)oc1NCCN1CCOCC1 | 13.4% (inactive)
8 | CC[C@]1(O)C[C@@H]2CN(CCc3c([nH]c4ccccc34)[C@@](C(=O)OC)(c3cc4c(cc3OC)N(C)[C@H]3[C@@](O)(C(=O)OC)[C@H](OC(C)=O)[C@]5(CC)C=CCN6CC[C@]43[C@@H]65)C2)C1 | 71.8% (active)
9 | c1ccc(C2Nc3ccccc3-c3nc4ccccc4n32)nc1 (stereo not given) | 26% (inactive)
10 | O=C(O)C1CC=CCC1C(=O)N1CCN(c2nc(-c3ccccc3)c3ccccc3n2)CC1 (stereo not given) | 25.7% (inactive)
11 | CCN(CC)CC(=O)Nc1c(C)cccc1C | -1.4% (inactive) and -6.03% (inactive)
12 | CC(C)c1nc2sc3c(c2c(=O)o1)CCCC3 | 0.69% (inactive)
13 | CCCCCCc1cc2cc(C(=O)NC)c(=N)oc2cc1O | 87.4% (active)
14 | Fc1ccc2[nH]c3c(N4CCSCC4)ncnc3c2c1 | 59.6% (active)
15 | COCCCN1C(=O)C(O)=C(C(=O)c2ccco2)C1c1ccc(Br)cc1 (stereo not given) | 2.73% (inactive)
16 | O=C(c1ccco1)N1CCN(c2ncnc3c2[nH]c2ccccc23)CC1 | 25.7% (inactive)
17 | CCOC(=O)c1ccc(N=CC2=C(O)CC(c3ccco3)CC2=O)cc1 (stereo not given) | 8.87% (inactive)
18 | C/C(=N\O)c1ccc2[nH]ccc2c1 | 9.01% (inactive)
19 | CCC(NC(=O)Nc1nnc(C(F)(F)F)s1)(C(F)(F)F)C(F)(F)F | 81.7% (active)
20 | CCc1cccc(CC)c1N(COC)C(=O)Cn1nnc2ccccc21 | -7.86% (inactive)
21 | CC(C)Cc1nc(N2CCOCC2)c(C#N)c2c1CCC2 | 4.59% (inactive)
22 | CC1(C)Cc2c(c(N3CCOCC3)nc3sc4c(NCc5ccco5)nnnc4c23)CS1 | 32.9% (inactive)
23 | COc1ccccc1C(=O)Nc1cc(Cl)ccc1O | -0.89% (inactive)
24 | Cc1nnc2n(Cc3ccccc3)c(=O)c3c4c(sc3n12)CN(Cc1ccccc1)CC4 | 40.6% (inactive)
25 | COc1cc(-c2nn3c(-c4ccco4)nnc3s2)cc(OC)c1OC | 0.05% (inactive)
26 | CCOc1ccc(C2/C(=C(/O)c3ccc(OC)cc3)C(=O)C(=O)N2c2cc(C)on2)cc1OC (stereo not given) | -9.53% (inactive)
27 | Cc1ccc(NC(=O)CSC2=C(C#N)C(c3ccco3)C3=C(CCCC3=O)N2)cc1 (stereo not given) | 31.5% (inactive)
28 | CCOC(=O)C1=C(CSc2nc3c(cc2C#N)CCC3)OC(N)=C(C#N)C1c1ccccc1 (stereo not given) | 21% (inactive)
29 | CCOc1ccc(-c2nnc3sc(-c4ccccc4OC)nn23)cc1 | -2.6% (inactive)
30 | O=C(O)C1[C@H]2C(=O)N(Cc3cccs3)C[C@]23C=C[C@H]1O3 (stereo not given in full) | 4.5% (inactive)
